Only some compounds are listed: those with a hit (about 1.4% of all), similar ones and a draw of the others.
ARNT TACC3 PPI: disruptors of ARNT/TACC3 protein interaction, primary screen, biochemical, AlphaScreen, single concentration. Transforming acidic coiled-coil-containing protein 3 (Homo sapiens), Q9Y6A5. AlphaScreen His-ARNT PAS-B/GST-TACC3 binding, luminescence; TACC3 fragment carries E629A point mutation. inhibition, % at 9.99 µM. 390,000 compounds, 0.66% hits. AID 623870, 2012;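 active means mean inhibition of replicates at least 50% and at least half of replicates each reaching 50%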;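 further: 0% = complete ARNT plus TACC3 wells and 100% = ARNT alone without TACC3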
C2C12 statin: suppressors of statin myotoxicity in C2C12 myotubes, primary screen, cell-based, single point, plate reader; C2C12 myotubes + simvastatin, ATP luminescence, 48 h; scaled: DMSO 0, geranylgeraniol control 100; rescue of ATP level, % at 7.49 µM; 330,000 compounds, 0.78% hits; AID 602340, 2012;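 active means mean ATP rescue above about 67%, or every replicate alone reaching that limit, limit read from the data, passing the limit was not always enough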;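 further: myotubes were challenged with 10 µM simvastatin during compound exposure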
CFTR F508del cor: F508del CFTR correction, initial screen, CFBE line, single point. CFBE cells, YFP halide quenching; stimulated with forskolin plus potentiator P3; % fluorescence drop versus neutral controls. 350,000 compounds, 0.36% hits. activity (quench increase), % at 7.58 µM. AID 720511, 2013;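 active means mean added fluorescence quench of at least 8% versus neutral control, with both replicates also reaching 8%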;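 further: cells transiently co-express mutant CFTR-F508del with the halide-sensitive YFP; corrector assay measuring rescue of mutant channel to the surface after 24 h compound exposure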
PglD inh: C. jejuni PglD acetyltransferase inhibitors, primary screen, biochemical, DTNB colorimetric, single point; UDP-N-acetylbacillosamine N-acetyltransferase PglD (Campylobacter jejuni); purified PglD enzyme, DTNB colorimetric CoA detection; inhibition, % at 12.5 µM; 360,000 compounds, 0.098% hits; AID 602405, 2012; in the data active means inhibition above about 16%, passing the limit was not always enough
Starred values were filed as active, the others as inactive; . = no result given; ! = not active in a repeat.

SMILES | ARNT TACC3 PPI | C2C12 statin | CFTR F508del cor | PglD inh
COc1ccc(S(=O)(=O)N2CCN(c3ccc4nnc(-c5ccccc5)n4n3)CC2)cc1 | -3 | 111* | 2 | 0
O=C(C[C@H]1CC[C@H](NC(=O)c2ccc3c(c2)OCO3)[C@H](CO)O1)NCc1ccc(Cl)cc1 | -31 | 10 | 3 | -2
Cc1[nH]c(=O)[nH]c(=O)c1/C=N/NC(=O)[C@@H](N)CC(C)C | 65* | 5 | -2 | .
CCN(C(=O)COC(=O)c1cc(-c2ccccc2)nc2c1c(C)nn2-c1ccc(C)cc1)C1CCS(=O)(=O)C1 (configuration not stated) | -2 | . | 8.2* | .
C[C@H]1CN([C@@H](C)CO)C(=O)c2cc(C#CC3CC3)cnc2O[C@@H]1CN(C)C(=O)c1ccccc1 | -8 | 7 | -3 | 1
Cc1noc(C)c1CCC(=O)NC1CCCN(Cc2ccc(Cl)cc2)C1 (configuration not stated) | 46* | 0 | -1 | -1
Cc1ccc(C(=O)c2sc3c(c2N)c(=O)[nH]c(=O)n3CCc2ccccc2)cc1 | -4 | . | . | .
O=c1c2c3c(sc2nc2n1CCCS2)CCCC3 | -3 | 114* | . | 1
COc1ccc(CNc2ccccc2)cc1Br | -1 | 17 | . | 5
O=C(c1ccccn1)N1CC[C@H]2[C@H](CO)Nc3ccc(Br)cc3[C@H]21 | 9 | 2 | -2 | -7
COc1ccc(S(=O)(=O)Nc2cccc3c2O[C@H](CN(C)C)[C@@H](C)CN([C@H](C)CO)C3=O)cc1 | -21 | 127*! | 1 | -7
COCc1nnc(NC(=O)c2ccc(S(=O)(=O)N(C)Cc3ccccc3)cc2)o1 | 49* | -1 | -2 | 2
O=C(c1cc(-c2ccccc2Cl)nc2ccccc12)N1CCC1 | -1 | . | 4 | .
COc1cc2c(-c3ccccc3)c(C)oc2cc1/C=N/NC(N)=S | -10 | . | 8.1* | -4
CO[C@@H]1CN(C)C(=O)c2ccc(NC(=O)c3cccc(F)c3)cc2OC[C@@H](C)N(CC2CC2)C[C@H]1C | . | . | 1 | .
CC=Cc1ccc2n(c1=O)C[C@H]1[C@H](CO)[C@@H](C(=O)NCC3CC3)[C@@H]2N1CCC (mixture of isomers) | -14 | -2 | -2 | -3
Cc1cc(C)nc(SCC(=O)NC2=NN=C(c3ccc(Br)cc3)CS2)n1 | -2 | 145* | . | .
O=C(C[C@@H]1C=C[C@H](NC(=O)c2cccnc2)[C@@H](CO)O1)NCc1ccncn1 | . | . | -1 | .
O=C(NC1CCCC(C(F)(F)F)C1)c1ccc([N+](=O)[O-])o1 (configuration not stated) | -14 | 15 | -5 | 9
O=C(C[C@@H]1CC[C@H]2[C@@H](COC[C@H](O)CN2CCC(F)(F)F)O1)NCC1CCCCC1 | -8 | 1 | -2 | 11
COCC(=O)N[C@H]1CC[C@H](CC(=O)NCc2ccc(Cl)cc2)O[C@@H]1CO | 34 | -2 | 1 | 8
CCn1c(-c2ccc(-c3ccccc3)cc2)c[nH]c1=S | -1 | 125* | . | -1
CCOC(=O)c1ccc(NC(=O)CSc2n[nH]c(-c3ccncc3)n2)cc1 | -14 | 13 | . | .
Cc1ccccc1N1CCN(C2=NC(=O)/C(=C/c3cn[nH]c3-c3ccccc3)S2)CC1 | 21* | . | 1 | .
Cc1ccc(NC(=O)C(=O)NCC2CCCN2S(=O)(=O)c2cccs2)cc1C (configuration not stated) | 3 | 3 | 3 | -8
SMILES | ARNT TACC3 PPI | C2C12 statin | CFTR F508del cor | PglD inh
COc1cc(Cl)c(C)cc1NC(=O)COC(=O)c1cnc(C)cn1 | -9 | 95* | . | -4
O=C(C1=C(O)C(=O)N(CCCN2CCOCC2)C1c1ccccn1)c1cc2ccccc2o1 (configuration not stated) | -13 | 73* | . | 9
C#CCOCCOCCOCCNc1nc(N2CCN(C(=O)[C@H](CCCCN)n3cc([C@@H](N)C(C)CC)nn3)CC2)nc(N2CCN(C(=O)[C@H](Cc3ccc(O)cc3)n3cc([C@@H](N)CC(C)C)nn3)CC2)n1 (some centres not stated) | 30* | -3 | -2 | 2
CCCN1[C@H](C(=O)OC)[C@@H](CO)[C@@H]2Cn3c(ccc(-c4ccc(F)cc4)c3=O)[C@@H]21 | -4 | -4 | -1 | -3
O=C(O)C[C@H]1CC[C@H](NC(=O)c2ccncc2)[C@@H](CO)O1 | 1 | 1 | -2 | 3
CCCC#Cc1cnc2c(c1)C(=O)N([C@@H](C)CO)C[C@@H](C)[C@@H](CN(C)Cc1ccncc1)O2 | 23 | 8 | . | 0
C[C@H](CO)N1C[C@H](C)[C@@H](CN(C)S(=O)(=O)c2ccc(F)cc2)Oc2ccc(NC(=O)Cc3cn(C)c4ccccc34)cc2CC1=O | 1 | 102* | 1 | 1
C[C@@H]1CCCCO[C@H](CN(C)S(=O)(=O)c2cccs2)[C@@H](C)CN([C@@H](C)CO)C(=O)c2cc(NC(=O)C3CCCCC3)ccc2O1 | 1 | . | 1 | 1
